Data on 28 compounds can be found in PubChem BioAssay (NCI).

The panel holds about 83,000 compounds, 20% with a hit somewhere; the sample as a whole holds those more often.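 The endpoint reported here, percent growth, reads 100 for growth as untreated, 0 for no net growth and -100 for all cells dead.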 Values without a mark were called inactive. Activity calls are given as the source filed them. Rule for the calls: active = growth percent below 10; inactive = the rest.

For the assay, the system named is ACHN renal. As to the kind of experiment: NCI-60 one-dose screen, 48 h (100 = growth as untreated, 0 = no growth, -100 = all killed). Particulars: 10 µM unless noted.
As for `CCOC(=O)c1nn(CC(O)c2ccccc2)c(NC(=O)Nc2cccc(F)c2)c1C` (stereo not drawn), the growth is 107%.

In the case of `O=C(N/N=C\c1ccccc1S(=O)(=O)O)N/N=C/c1ccccc1S(=O)(=O)O`, the growth was 98.7%.

`CC[C@]12C=CCN3CC[C@@]4(c5ccc(OC)cc5N(C)[C@H]4[C@@](O)(C(=O)OC)[C@@H]1OC(=O)CCC[P+](c1ccccc1)(c1ccccc1)c1ccccc1)[C@@H]32`: the growth was 89.9%.

For the compound `CCCn1nc(C(=O)N(C)Cc2ccccc2)c2c1CCC(N1CCc3ccccc31)C2` (stereo not drawn), the growth is 96%.

In the case of `C=C1C(=O)O[C@H]2[C@H]1CC/C(COC(=O)/C=C\C(=O)NCc1ccc(Cn3c(=O)sn(CCCl)c3=O)cc1)=C\CC[C@@]1(C)O[C@@H]21`, the growth was 44.2%.

Regarding `COC(=O)c1ccc(NC(=O)Nc2ccc(C(=O)OC)cc2)cc1`, the growth is 104%.

`O=C(O)c1cn(C2CC2)c2cc(N3CCN(C(=O)Nc4nc(-c5ccc(Br)cc5)cs4)CC3)c(F)cc2c1=O`: the growth is 17%.

As for `NC(=O)c1c(NC(=O)c2cccc(C(F)(F)F)c2)sc2c1CCC(=O)C2`, the growth was -93.4% (active).

Consider `CC1=C(C(=O)Nc2ccccc2)C(c2ccc3c(c2)OCO3)NC(=S)N1` (stereo not drawn), for which the growth was 107%.

Consider `NS(=O)(=O)c1ccc(-c2cc(-c3nnc(SCC(=O)Nc4ccc(C(=O)/C=C/c5ccc(Cl)cc5)cc4)n3-c3ccccc3)c3ccccc3n2)cc1`, for which the growth was 106%.

Take `COC(=O)c1cc(Br)ccc1O`: the growth is 99.5%.

For the compound `C=C1C(=O)O[C@H]2[C@H]1CC/C(COC(=O)/C=C/C(=O)OC/C1=C/CC[C@@]3(C)O[C@H]3[C@H]3OC(=O)C(=C)[C@@H]3CC1)=C\CC[C@@]1(C)O[C@@H]21`, the growth was -13.5% (active).

On to `CNC1=CC(=O)c2c(C(=O)OC)c(C)[n+]([O-])c(C)c2C1=O`, for which the growth was 74.4%.

For `O=C(Nc1ncccc1OCc1ccccc1)NC1CCCCCC1`, the growth is 93.4%.

Consider `O=C1/C(=C\c2cccc3nccnc23)SC(=S)N1CCc1ccc(O)cc1`, for which the growth is 97.3%.

For `O=C1/C=C/[C@@H](O)[C@@H]2C[C@@H](O)C[C@H]2/C=C/CCC[C@@H](O)CCO1`, the growth was 104%.

For the compound `Cc1ccc(CNc2c3ccccc3nc3ccccc23)cc1`, the growth was 14%.

For the compound `Cc1ccnc(Nc2ccc([N+](=O)[O-])c(NCCN3CCOCC3)n2)c1`, the growth is 38.6%.

Turning to `CSc1nn2c(-c3ccc4ccccc4c3)ccnc2c1C#N`, the growth was 16%.

For `COc1cc2nc3sc(C(=O)Nc4ccc(C(=O)OC(C)C)cc4)c(C(=O)Nc4ccc(Cl)cc4C)n3c(=O)c2cc1OC`, the growth is 97%.

For the compound `COC(=O)/C=C1/SC(=Nc2ccc([N+](=O)[O-])cc2)N(CCc2c[nH]c3ccc(O)cc23)C1=O`, the growth was 53.4%.

On to `O=S1(=O)C=C(c2ccccc2)C(c2ccccc2)=C1`, for which the growth is -47.4% (active).

Regarding `O=C(O)COc1ccc(Cl)c(Cl)c1`, the growth is 107%.

Consider `O=C1/C(=C/c2ccccn2)NC(=S)N1c1ccccc1Cl`, for which the growth is 53.3%.

With `CCS/C(Nc1ccccc1)=C(\C#N)C(=O)Nc1ccc(OC)cc1`, the growth was 51.9%.

As for `COc1ccc(C(=O)N2c3ccccc3Sc3ccccc32)c(C(F)(F)F)c1`, the growth is 32.5%.

Take `Cc1ccc(-c2csc(NC(=O)c3ccccc3CN3C(=O)c4ccccc4C3=O)n2)cc1`: the growth is 108%.

Consider `CNC(=O)c1cc(Oc2cccc3nc(NC(=O)Nc4cc(C(F)(F)F)ccc4Cl)ccc23)ccn1`, for which the growth is 101%.
